{
  "source": "paper PMC4336329",
  "about": "(PLoS ONE, 2015)",
  "note": "Hit rate of the full screen: of about 310,000 compounds, about 14,000 (4.5%) showed an effect of 50% or more. The effect is printed as a negative number. The full list was thinned out, with strong results kept by preference.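 Also: peak tail current of the secondary pulse compared with the same well before compound.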",
  "data": [
    {"target": "human ether-à-go-go-related gene (hERG) potassium channel (human, UniProt Q12809)", "sequence (Q12809 whole entry, looked up)": "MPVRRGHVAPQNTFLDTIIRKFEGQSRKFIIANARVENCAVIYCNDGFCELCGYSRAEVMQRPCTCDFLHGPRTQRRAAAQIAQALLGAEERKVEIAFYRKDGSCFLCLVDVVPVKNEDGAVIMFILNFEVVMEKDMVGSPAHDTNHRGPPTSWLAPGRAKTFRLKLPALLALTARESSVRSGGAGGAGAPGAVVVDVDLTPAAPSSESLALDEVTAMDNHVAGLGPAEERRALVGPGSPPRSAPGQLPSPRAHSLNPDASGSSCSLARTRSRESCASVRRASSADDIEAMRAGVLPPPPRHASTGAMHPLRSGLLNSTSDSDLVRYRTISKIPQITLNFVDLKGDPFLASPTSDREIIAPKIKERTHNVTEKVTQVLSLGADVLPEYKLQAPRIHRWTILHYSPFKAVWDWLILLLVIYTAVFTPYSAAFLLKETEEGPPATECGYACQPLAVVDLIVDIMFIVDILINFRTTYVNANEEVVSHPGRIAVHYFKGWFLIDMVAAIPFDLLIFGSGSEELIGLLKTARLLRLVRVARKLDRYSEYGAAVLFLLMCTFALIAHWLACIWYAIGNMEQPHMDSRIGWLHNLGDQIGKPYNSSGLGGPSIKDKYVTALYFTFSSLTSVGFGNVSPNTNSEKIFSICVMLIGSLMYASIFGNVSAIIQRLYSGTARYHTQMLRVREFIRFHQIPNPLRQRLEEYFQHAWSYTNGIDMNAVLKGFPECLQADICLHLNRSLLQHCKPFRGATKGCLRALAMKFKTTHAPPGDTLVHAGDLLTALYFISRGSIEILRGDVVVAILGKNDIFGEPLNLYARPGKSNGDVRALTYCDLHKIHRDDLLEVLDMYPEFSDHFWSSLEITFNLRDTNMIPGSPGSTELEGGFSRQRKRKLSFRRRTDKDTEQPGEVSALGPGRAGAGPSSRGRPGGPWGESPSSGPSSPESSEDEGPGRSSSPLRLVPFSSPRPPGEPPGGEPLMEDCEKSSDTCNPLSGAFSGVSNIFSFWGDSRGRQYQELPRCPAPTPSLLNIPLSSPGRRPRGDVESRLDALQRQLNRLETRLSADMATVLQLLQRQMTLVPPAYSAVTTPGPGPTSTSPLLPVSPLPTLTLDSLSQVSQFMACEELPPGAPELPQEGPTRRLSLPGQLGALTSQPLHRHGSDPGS", "assay": "primary screen, population patch clamp on CHO cells stably expressing hERG; higher = less effect of the substance", "units": {"hERG current change (%, negative = inhibition) at 10uM": "%"}, "values": [
      {"smiles": "O=C(c1cccc(-c2ccc(O)cc2)c1)N1CCN(c2ccc(F)cc2)CC1", "hERG current change (%, negative = inhibition) at 10uM": 23.3},
      {"smiles": "Cc1c(NC(=O)CSc2nnc(N)s2)c(=O)n(-c2ccccc2)n1C", "hERG current change (%, negative = inhibition) at 10uM": -10.4},
      {"smiles": "COc1ccc(CCN(C)C(=S)Nc2cccc(C)c2)cc1OC", "hERG current change (%, negative = inhibition) at 10uM": 5.19},
      {"smiles": "CCOc1ccc(S(=O)(=O)NCc2cccnc2)cc1", "hERG current change (%, negative = inhibition) at 10uM": 15.5},
      {"smiles": "CC(C)[C@H](NC(=O)c1ccco1)C(=O)OCC(=O)NC12CC3CC(CC(C3)C1)C2", "hERG current change (%, negative = inhibition) at 10uM": -18.7},
      {"smiles": "O=C(C1CCN(S(=O)(=O)c2ccc(-n3cnnn3)cc2)CC1)N1CCCCC1", "hERG current change (%, negative = inhibition) at 10uM": -30.1},
      {"smiles": "O=C(NCCSc1ccccc1)c1ccc(Br)cc1", "hERG current change (%, negative = inhibition) at 10uM": 13.5},
      {"smiles": "COc1ccc(-c2nnn(Cc3nc(N)nc(N4CCCCC4)n3)n2)cc1", "hERG current change (%, negative = inhibition) at 10uM": -9.06},
      {"smiles": "COc1ccc(/C=N/N2CCN(c3ccncc3S(=O)(=O)N3CCCCC3)CC2)cc1", "hERG current change (%, negative = inhibition) at 10uM": 10.3},
      {"smiles": "CCOc1ccc(-c2nnn(CC(=O)N3CCCC3)n2)cc1OCC", "hERG current change (%, negative = inhibition) at 10uM": 13.8},
      {"smiles": "Cn1c(SCC(=O)N2CCN(c3ccccc3)CC2)nnc1-c1ccccc1", "hERG current change (%, negative = inhibition) at 10uM": -11.2},
      {"smiles": "CCCCn1c(SCc2cccnc2)nc2c1c(=O)n(C)c(=O)n2C", "hERG current change (%, negative = inhibition) at 10uM": -28},
      {"smiles": "N#Cc1ccc(OCC(=O)N2CCN(C(=O)c3ccco3)CC2)cc1", "hERG current change (%, negative = inhibition) at 10uM": -71},
      {"smiles": "O=C(NC1CCN(Cc2ccccc2)CC1)C1CCN(S(=O)(=O)c2ccc(Cl)cc2)CC1", "hERG current change (%, negative = inhibition) at 10uM": -73.2},
      {"smiles": "CCN(CC)CCCNC(=O)c1oc2ccc3c(c2c1C)C(O)CC(C)(C)O3", "note": "(stereo not drawn)", "hERG current change (%, negative = inhibition) at 10uM": -4.08},
      {"smiles": "CCCCC1=CC2=CC(=O)C(C)(OC(=O)CC)C(=O)C2=CN1Cc1ccc(OC)cc1", "note": "(stereo not drawn)", "hERG current change (%, negative = inhibition) at 10uM": -55.1},
      {"smiles": "CCC1CCc2sc(C(=O)NCC3CCCO3)cc2C1", "note": "(stereo not drawn)", "hERG current change (%, negative = inhibition) at 10uM": -12.1},
      {"smiles": "Cc1ccc(C(=O)N/C(=C\\c2cccc([N+](=O)[O-])c2)C(=O)NCc2ccncc2)cc1", "hERG current change (%, negative = inhibition) at 10uM": -73.3},
      {"smiles": "CCCOc1cc(N)ccc1C(=O)OCCN(CC)CC.Cl", "hERG current change (%, negative = inhibition) at 10uM": -18.9},
      {"smiles": "C=CCn1c(SCc2ccc(OC)cc2)nnc1-c1cccnc1", "hERG current change (%, negative = inhibition) at 10uM": -26.9},
      {"smiles": "Cc1cc(C(=O)OCC(=O)Nc2nc(-c3ccccc3)cs2)c(C)o1", "hERG current change (%, negative = inhibition) at 10uM": 15.8},
      {"smiles": "CC(=O)c1ccc(N2CCN(CC(O)COCc3ccco3)CC2)cc1", "note": "(stereo not drawn)", "hERG current change (%, negative = inhibition) at 10uM": -56.3},
      {"smiles": "CN(C)CCNC(=O)/C(=C/c1ccc(-c2cccc(Cl)c2)o1)NC(=O)c1ccccc1", "hERG current change (%, negative = inhibition) at 10uM": -72},
      {"smiles": "c1ccc(C2CCC(N3CCC(N4CCCCC4)CC3)CC2)cc1", "note": "(stereo not drawn)", "hERG current change (%, negative = inhibition) at 10uM": 10.8},
      {"smiles": "O=C(/C=C/c1cccc(Cl)c1)Nc1ccncc1", "hERG current change (%, negative = inhibition) at 10uM": -17.1},
      {"smiles": "Fc1cccc(CNC2CCN(CCc3ccccc3)CC2)c1", "hERG current change (%, negative = inhibition) at 10uM": -42.8},
      {"smiles": "Cc1cccc(C(=O)N=c2c(C#N)cc3c(=O)n4cccc(C)c4nc3n2Cc2ccco2)c1", "hERG current change (%, negative = inhibition) at 10uM": -65},
      {"smiles": "COC(=O)c1ccc(N2CCN(CC(=O)c3ccc(-c4ccccc4)cc3)CC2)c([N+](=O)[O-])c1", "hERG current change (%, negative = inhibition) at 10uM": 8.75},
      {"smiles": "COc1ccc(Cn2nnnc2C(c2cc3cc(C)ccc3[nH]c2=O)N2CCN(C)CC2)cc1", "note": "(stereo not drawn)", "hERG current change (%, negative = inhibition) at 10uM": -24.4},
      {"smiles": "CN(CC(=O)NCc1ccc2c(c1)OCO2)S(=O)(=O)c1ccc(F)cc1", "hERG current change (%, negative = inhibition) at 10uM": -8.53},
      {"smiles": "C=CCN1C(=O)C(CC(=O)Nc2ccc(OCCC)cc2)N(CCCN2CCN(Cc3ccccc3)CC2)C1=S", "note": "(stereo not drawn)", "hERG current change (%, negative = inhibition) at 10uM": -38.7},
      {"smiles": "CCN(CC)C(=O)C(=O)c1ccn(-c2c(C)csc2C(=O)OC)c1", "hERG current change (%, negative = inhibition) at 10uM": -9.5},
      {"smiles": "CC(=O)c1ccc(NC(=O)CCCC(=O)c2ccccc2)cc1", "hERG current change (%, negative = inhibition) at 10uM": 12.6},
      {"smiles": "CC(C)CCN(Cc1ccco1)S(=O)(=O)c1ccc(-c2ccc(=O)[nH]n2)s1", "hERG current change (%, negative = inhibition) at 10uM": -0.664},
      {"smiles": "Cc1ccc(C2(C(F)(F)F)NC(=O)N3CCCN=C3S2)cc1", "note": "(stereo not drawn)", "hERG current change (%, negative = inhibition) at 10uM": 16.5},
      {"smiles": "COc1ccc(/C=N/NC(=O)C(C)N(c2ccc(OC)cc2)S(C)(=O)=O)cc1", "note": "(stereo not drawn)", "hERG current change (%, negative = inhibition) at 10uM": -8.54},
      {"smiles": "CC1Nc2ccccc2C(=O)N1NC(=O)c1ccc(Br)cc1", "note": "(stereo not drawn)", "hERG current change (%, negative = inhibition) at 10uM": -9.66},
      {"smiles": "Cc1ccc(S(=O)(=O)NCCCNS(=O)(=O)c2ccc(C)cc2)cc1", "hERG current change (%, negative = inhibition) at 10uM": -17.9},
      {"smiles": "CCN(CCCNC(=O)COc1cc(=O)n(C)c2ccccc12)c1cccc(C)c1", "hERG current change (%, negative = inhibition) at 10uM": -51},
      {"smiles": "COCCN1C=C2C(=O)C(C)(OC(=O)CCC(=O)OC)C(=O)C(Br)=C2C=C1c1ccc(OC)cc1", "note": "(stereo not drawn)", "hERG current change (%, negative = inhibition) at 10uM": 7.96},
      {"smiles": "COc1ccc(CCN(C)CCC(=O)Nc2cccc(C)c2)cc1OC.Cl", "hERG current change (%, negative = inhibition) at 10uM": -65.8},
      {"smiles": "COC(=O)c1ccccc1NC(=O)CN1CCC(C)CC1", "hERG current change (%, negative = inhibition) at 10uM": 9.3},
      {"smiles": "COc1ccccc1N1CCN(C(=O)c2cc(-c3ccc(F)cc3)on2)CC1", "hERG current change (%, negative = inhibition) at 10uM": 19.1},
      {"smiles": "Cl.O=C(O)CN1C2=NCCCN2c2ccccc21", "hERG current change (%, negative = inhibition) at 10uM": 16.1},
      {"smiles": "O=C(O)CN1CCN(c2ncc(C(F)(F)F)cc2Cl)CC1", "hERG current change (%, negative = inhibition) at 10uM": 11.6}
    ]}
  ]
}
